In all, about 69,000 compounds went through this assay and about 8,600 (12%) showed an effect of 50% or more. For the sample, strong results were picked, then their nearest neighbours and some compounds at random.
Test system: Plasmodium berghei
Assay: Screen against P. berghei liver stage (PbLuc), transformed with Luciferase, at 10uM
Type: functional, HepG2
Conditions: tested at 10 uM

| SMILES | INHIBITION [%] |
| --- | --- |
| COc1cc(NCC(O)CN2CCCCCC2)ncn1 (stereo unspecified) | -25 |
| c1cnc2[nH]c(C3CCCC3)c(CN3CCOCC3)c2c1 | 33.7 |
| CC(NC(=O)c1cccs1)C(=O)NS(=O)(=O)c1cccc(C#N)c1 (stereo unspecified) | 49.9 |
| c1ccc(Cc2noc(CN(Cc3cccs3)CC3CCCO3)n2)cc1 (stereo unspecified) | 15.3 |
| COCCN(C)c1ccc(NCc2cscn2)nc1 | 75.1 |
| Nc1nc2c(c(NC3CCCC3)n1)CCN(C(=O)C1CCOC1)CC2 (stereo unspecified) | 97.2 |
| CNC(=O)[C@@H](c1ccccc1)N1CCC[C@H]1C(=O)NCc1ccccn1 | 34.6 |
| Cc1cccc(CN2CCCC2(C(N)=O)c2cnccn2)n1 (stereo unspecified) | 42.4 |
| Cc1nccc(CN2CC[C@H](Oc3cccc(F)c3)[C@@](C)(O)C2)n1 | 38.7 |
| Cc1ccccc1N1CCN(C2CCCN(C(=O)CCC(C)C)C2)CC1 (stereo unspecified) | 46.6 |
| CCc1noc(C(C)N2CCN(CC)CC2)n1 (stereo unspecified) | -54.6 |
| COCC1CN(S(=O)(=O)Cc2ccc(C)cc2)Cc2c1cnn2C (stereo unspecified) | -0.554 |
| O=C(N1CCCC1)N1CCC[C@]2(C[C@@H](OCc3ccncc3)CO2)C1 | 53.9 |
| CC(C)CN1C(=O)c2ccc(C(=O)NCCc3c[nH]cn3)cc2C1=O | 24.5 |
| CCOC(=O)c1sc(NC(=O)CCCC(=O)O)c(C#N)c1C | 28.2 |
| CCS(=O)(=O)NCC1Cn2nnc(-c3ccccc3)c2CO1 (stereo unspecified) | 54.4 |
| CC(CCc1ccccc1)NC(=O)CN1CCOCC1 (stereo unspecified) | 20.8 |
| Cc1ccnc(OC[C@]23COC[C@H]2CN(C(=O)c2ccnn2C)C3)n1 | 43.1 |
| Cc1ccc2ncnc(N3CCOCC3c3c(C)nn(C)c3C)c2c1 (stereo unspecified) | 30 |
| CN(CCn1cccn1)c1cc(C(F)(F)F)nc(-c2cccnc2)n1 | 3.67 |
| CNc1nc(CNC(=O)Nc2cc(Cl)ccc2F)cs1 | -41.85 |
| CC(C)CN1C(=O)CC[C@H]2CN(C(=O)Cn3ccc(=O)cc3)CC[C@H]21 | 33.9 |

| SMILES | INHIBITION [%] |
| --- | --- |
| COc1cc2nc(NCCNS(C)(=O)=O)cc(C)c2cc1OC | 50.3 |
| NC(=O)C1CCN(C(=O)NCc2cccnc2OCC(F)(F)F)C1 (stereo unspecified) | 56.4 |
| O=C1CC(N(C(=O)CCc2c[nH]c3ccccc23)C2CC2)C(=O)N1 (stereo unspecified) | 41.8 |
| CCc1ccc(NC(=O)c2cnc(N3CCCC3)nc2C)cc1 | -55.4 |
| O=c1oc2ccccc2n1CCN(CC1CCOC1)C1CC1 (stereo unspecified) | 51.3 |
| O=C(c1ccncc1)N1CCc2ncnc(C3CC3)c2CC1 | 27.6 |
| Cc1cc(C2CCCN2C(=O)CN(C)Cc2ccccc2)no1 (stereo unspecified) | 58.7 |
| Cc1cc(C)n(CC2CCCN2C(=O)c2cccc(C#N)c2)n1 (stereo unspecified) | -3.585 |
| Cc1ccc(Oc2ncccc2C(=O)O)c(C)c1 | -16.2 |
| O=C(O)[C@@H]1CN(C(=O)CN2CCCCCC2)C[C@H]1c1ccccc1 | -6.21 |
| Cc1cnc(C(=O)NC(COCC(C)C)c2ccco2)cn1 (stereo unspecified) | 36.1 |
| c1ccc(Cc2cccc(C3CCCN3C3CCOCC3)n2)cc1 (stereo unspecified) | 32.921 |
| CN(C)CCN1CCCC12CCN(C(=O)c1cnccn1)CC2 | 24.9 |
| Cc1cc(NCCc2nnc(N)s2)nc(-c2cccnc2)n1 | 16.7 |
| N#Cc1ccc(NCCCOCC2CCCO2)c(F)c1 (stereo unspecified) | 6.02 |
| COc1cc(CNC(=O)c2cc(Cl)ccc2F)ccn1 | 11.4 |
| CC(=O)N1CC(=O)N(c2ccccc2)CC12CCN(CC1CC1)C2 (stereo unspecified) | 27.9 |
| Cc1ncsc1CNc1cccc(OCCN2CCCC2)c1 | 48.5 |
| Cc1nc(C)n(CC2CCCCN2CCOc2ccc(C#N)cc2)n1 (stereo unspecified) | 42 |
| CCC(C)(COc1ncccc1Cl)NCC(=O)NC1CCCCC1 (stereo unspecified) | 68.5 |
| CCOCCN1CCN(C=C2NN=C(c3occc3C)O2)CC1CC (stereo unspecified) | 76.7 |
| Cc1noc(C)c1C(=O)N1C[C@@H]2COC[C@]2(COc2ccccn2)C1 | 18.5 |

| SMILES | INHIBITION [%] |
| --- | --- |
| Cc1ccc(N2C[C@@H]3OCCN(CC4CC4)[C@@H]3C2)nn1 | 35.5 |
| CCn1ccc(-c2cc(C(=O)O)n3nc(C(F)(F)F)c(Br)c3n2)n1 | 11.2 |
| Cc1nnc(SCCC(=O)N(C)Cc2c(F)cccc2Cl)[nH]1 | -1.25 |
| COCc1cc(O)nc(C2CCCN(Cc3cccc(Cl)c3Cl)C2)n1 (stereo unspecified) | 17.4 |
| CC(=O)N1CCN(c2nc(C(F)(F)F)nc3sc(C)c(C)c23)CC1 | 34.4 |
| CN(C)CC1(O)CCCN(C(=O)CCn2cc(Cl)cn2)C1 (stereo unspecified) | -47 |
| CCC(C)N(CC)C(=O)c1ccc2[nH]nnc2c1 (stereo unspecified) | -29.1 |
| Cc1cc(C)c(CNC(=O)NCCNc2ncccn2)c(=O)[nH]1 | 25.7 |
| CC(C)Sc1nnnn1C1CCCC1 | 66.9 |
| O=C(O)[C@@H]1CN(C2CCCCC2)C[C@H]1C1CC1 | 9.34 |
| COCC1CN(CC2CC2)Cc2nn(CC3CC3)cc21 (stereo unspecified) | 56.7 |
| CCCC(=O)N1CCc2c(CNS(C)(=O)=O)cncc2C1 | 13.5 |
| O=C(C1CCOCC1)N1CCO[C@H]2[C@@H](OCc3ccncc3)CC[C@@H]21 | 43.3 |
| Cc1nc(C(=O)N2CC[C@@]3(C[C@@H](NS(C)(=O)=O)CCO3)C2)cs1 | 62.5 |
| CNS(=O)(=O)c1ccc(CNC(=O)C2CCCN(C)C2)cc1 (stereo unspecified) | -34.8 |
| COc1cccc(CNC(Cc2cccs2)c2nc(C)c(C)s2)c1OC (stereo unspecified) | 42.4 |
| c1ccc2oc(CCCN3CCOC(Cn4cncn4)C3)nc2c1 (stereo unspecified) | 47.1 |
| CN(CC1COc2ccccc2O1)C(=O)CCn1cncn1 (stereo unspecified) | 44.05 |
| O=C(c1ccsc1)N1CCOC2(CCN(Cc3cccnc3)CC2)C1 | -9.67 |
| CN1CC(Nc2ccc(Br)cc2C#N)CCC1=O (stereo unspecified) | 58.9 |
| Cn1ccc(CN2CCC3(CCCN3CC3CC3)CC2)n1 | 17.7 |
| CCOCCOc1ccccc1C(=O)N1CCCC(c2ncc[nH]2)C1 (stereo unspecified) | -7.35 |

| SMILES | INHIBITION [%] |
| --- | --- |
| Cc1cc(CNC(=O)N2CCN(C(C)c3cccnc3)CC2)c(C)o1 (stereo unspecified) | 35.2 |
| COCCOCC(=O)Nc1ccc(C)cc1Cl | -71.6 |
| Cc1cnn(CC2CCCN2CC(=O)NC2CCN(C3CC3)CC2)c1 (stereo unspecified) | -42.3 |
| Cc1cc(C)nc(-n2nc(C)c3c2NC(=O)CSC3c2cnn(C)c2)n1 (stereo unspecified) | 88.8 |
| CC(C)Cc1noc(CN(C)c2ncccn2)n1 | -33.3 |
| CC(C)c1cc(NC(=O)Cn2cnc3ccccc3c2=O)[nH]n1 | -27.4 |
| CC(=O)N(Cc1ncc(C(C)C)o1)C1CCN(Cc2ccno2)C1 (stereo unspecified) | 0.1995 |
| Cc1ccc(C(=O)N(Cc2ccc(F)cc2)C2CC2)c(=O)[nH]1 | -37.8 |
| CC(C)N(C)Cc1nnn2c1CN(Cc1cccnc1)CCC2 | -50.9 |
| O=C(Nc1cc(F)ccc1OCC1CCCO1)N1CCSCC1 (stereo unspecified) | 41.2 |
| Cc1ccc(C)c(NC(=O)Cn2nc(C)c(C#N)c2N)c1 | 14.6 |
| O=C(Cc1ccccc1Cl)Nc1cc(N2CCCC2)ncn1 | -12.1 |
| Cc1nc(C)n(C2CCCN(C(=O)c3ccccc3C)C2)n1 (stereo unspecified) | 31.1 |
| CCc1ocnc1C(=O)N1CCOC(CCCC(C)C)C1 (stereo unspecified) | 12.8 |
| O=C(NCCN1CCCCC1)c1ccoc1 | 16.1 |
| C[C@@H]1CN(CC(=O)NCc2ccccn2)C[C@]1(C)O | 19.8 |
| CC(=O)N1CCCN(C(=O)c2cnn(-c3ccccc3Cl)c2)CC1 | 47 |
| CCS(=O)(=O)N1CCO[C@H]2[C@H](Oc3ncccc3F)CC[C@@H]21 | 17.4 |
| CCS(=O)(=O)c1ccccc1N1CCC(NC(=O)C2CC2)CC1 | -9.37 |
| CCC(=O)N1CCN(Cc2cnc(C)nc2)[C@H]2CS(=O)(=O)C[C@H]21 | 53.1 |
| Cc1noc(C)c1Cc1nc(N(C)C)no1 | 19.9 |
| C[C@H]1C(=O)NC[C@H]2CN(Cc3ccccc3)C[C@H]21 | -9.27 |

| SMILES | INHIBITION [%] |
| --- | --- |
| O=C(CN1CCCC1c1cccs1)N1CCc2sccc2C1 (stereo unspecified) | 19.2 |
| COc1cccc2c1OCC(NC(=O)NCCc1ccccn1)C2 (stereo unspecified) | 59.1 |
| Fc1cnc(N2CCCC3(CCN(Cc4nccs4)C3)C2)nc1 (stereo unspecified) | 55.5 |
| O=C(CCCc1ccccn1)Nc1cccc(N2CCCNC2=O)c1 | 11.2 |
| CCSc1ncc(CN2CCC(O)(CN3CCOCC3)C(C)(C)C2)cn1 (stereo unspecified) | 81 |
| Cc1cc(CNc2cc(Cl)ccc2C)no1 | -4.4 |
| CCc1cnc2c(c1NCc1cccc(OC)c1)c(=O)n(C)c(=O)n2C | 55.3 |
| CC(C)n1c2ccccc2c2c1cc(C(=O)N(C)C)n2S(C)(=O)=O | 49.4 |
| O=C(c1ccccc1F)N1CCN(c2ccc(-n3cccc3)nn2)CC1 | 55.9 |
| O=C(NCCNc1ccc(C(F)(F)F)cn1)c1cncc(Br)c1 | 26.1 |
| CC(=O)N1CCCCC[C@@H]2[C@@H]1[C@H](c1cccc(F)c1)CN2CCC(N)=O | 32.95 |
| CCCN(Cc1nc(-c2ccoc2)oc1C)CC1CCCO1 (stereo unspecified) | -13.1 |
| c1cc(CN2CC[C@H]3CO[C@H](CN4CCOCC4)[C@H]3C2)cs1 | 2.59 |
| O=C1[C@@H]2CCN(CC3CCOCC3)C[C@@H]2OCCN1c1ccccc1 | -37.8 |
| Cc1cc(C(=O)Nc2cnn(CC(=O)NC3CCCC3)c2)c(C)s1 | 12.4 |
| OCCCNC1CCc2cc3c(cc21)OCCO3 (stereo unspecified) | -56.6 |
| Nc1cc(-c2ccc(C(=O)O)cc2O)c2cc[nH]c2n1 | 2.91 |
| COc1ccc(-c2cc3nn(CC(=O)NC(C)C)c(=O)n3c(C)n2)cc1 | 53.2 |
